According to the supplement of paper PMC11417369:
The full ranking holds about 25,000 sequences; the median of “ln(normalized median fluorescence intensity)” is about 6.7, and the highest 2% start at about 10. The sample as a whole holds a higher share of the highest values than the screen did.

Test system: PfHDP1 homeodomain (GST-tagged)
Assay: gcPBM binding intensity (ln(normalized median fluorescence intensity)); higher = stronger DNA binding
Procedure, shortened: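 GST-tagged P. falciparum DNA-binding domains produced in E. coli were incubated for 1 h on an Agilent 4 × 180k array of primer-extended double-stranded 36-bp intergenic genomic probes with negative controls. Binding intensity is the highest Masliner-normalised natural-log median intensity across replicate spots of either probe orientation, with bound protein detected by Alexa488 anti-GST antibody at 488 nm.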

Row | Sequence | gcPBM binding intensity (ln)
1 | TATATATATATATGTGCACACCAATTGTATGTAATA [CACACA_site3888] | 10.5
2 | GTGAAATATGCAAACACACACGAGAAAAATGTATAT [CACACA_site7488] | 6.99
3 | ATATATATGTGAAAATCACACATTGCTTATCTGTAA [CACACA_site6044] | 6.3
4 | TTTTTATATTTTACATGTACATAAATATATTATATA [XGTACX_site958] | 6.46
5 | ATATTTAATGTTAATTGTACATATTATATATATATA [XGTACX_site6095] | 8.49
6 | ATGTTCATTATATGCACACATATATATAAATGTAAT [CACACA_site2908] | 10.2
7 | TTAGTATATACATTTGCACACATTATTTTTTAACAT [CACACA_site2618] | 10.5
8 | TTTTTTATTCTTTTTGCACACAGGAAATTTACAGAT [CACACA_site1090] | 10.6
9 | TATATATAAATATATGTGCACTTTTTATATTTATAT | 9.06
10 | CCACTAATTATGTGCACACAAATTAAAGGTCTACAA [CACACA_site4259] | 11.4
11 | TATACACATATATAAAGTACATATATGTGTAAAAAA [XGTACX_site8582] | 6.8
12 | AAGAAAAAGAATAGACGGACAACTAATATAAAATAT [XGTACX_site7905] | 6.53
13 | TTACAACATGAAAATGTGCACATATATATATATATA | 10.8
14 | AAAAAAAAATACAAAATAGCAATAAATACACAAACG [GTGCAC_negctrl_site707] | 7.12
15 | ATAATATATGTATGTATGCACTTTTATTATTTTTTT | 7.24
16 | TATTTATTTTTTTTTGTGCACTTAATATAATCTTAC | 9.51
17 | TTTTTTTTTTTTTAAACATGCAAAATATATAATTTT [TGCATGCA_site633] | 6.44
18 | AGCATTTTTCATTTTGCACACATGTTTTATGTGTAT [CACACA_site3454] | 10.5
19 | TTGTTTTTCTTTGAATGTACTTAATGATTTCCAATT [XGTACX_site2499] | 6.44
20 | ATAAATCCCAAAACCTTGCAAGACAACGTTTGATCA [CACACA_negctrl_site1327] | 6.57
21 | CAAAACATTTTATCTACACACATATATAAATAAATA [CACACA_site3220] | 6.36

Row | Sequence | gcPBM binding intensity (ln)
22 | AAAAAAAAAAAAAGCACACACACATATGCGTATATA [CACACA_site953] | 6.43
23 | TATATATATATAATAGTGCATAAATAAATATATAAA | 9
24 | TCGTATATGGATTTTGCACACAATTATAATTTAAAT [CACACA_site868] | 10.8
25 | TGAAATTTTATTAATGTGCACATATATTTATTGTTC | 10.8
26 | TTTTTAATATATTAGGTGCACAATAATACACTTTAT | 10.3
27 | AAAAAAATGAAGAAATGTACAAATTTCATTAATTTT [XGTACX_site354] | 6.05
28 | AGCACGCACAGACACACACACATATTTATATTTATA [CACACA_site6291] | 7.62
29 | AAAAACTTAATATTCACACATATATATATATATATA [CACACA_site5240] | 9.48
30 | AGTGATTATTAATAATGTACATATCTATAAATATAT [XGTACX_site4734] | 6.43
31 | TAATGTACATAAACCGCACACATATAAAAAAATAAA [CACACA_site2851] | 6.79
32 | ATATATATATTTAAGGTGCGATTTTGTTATATTTAA | 7.89
33 | GTTGAAAAAAAAAATGCACACGCATACATATAATAT [CACACA_site8117] | 9.09
34 | ATATATATAACAAAAGTGCATTAAGGGGATGCTATA | 8.66
35 | TTAAATTACTAATGTGCACACATACTAACGTTTAAA [CACACA_site3573] | 11
36 | TGTATTCTCTTAGTAGTGCATTTGAAGATTATATAA | 8.81
37 | ATATGTATGTATTTATTATTGTGCATTGTATTTATA [CACACA_negctrl_site664] | 10.3
38 | TTTATTTATTATTAAAGTACTAAATTATATTATTAT [XGTACX_site2565] | 5.95
39 | ATATACACATATACATGTACAAATATATATACACAT [XGTACX_site2986] | 6.9
40 | ACATAATTATTATGCACACATATTTTTATGTATTTA [CACACA_site698] | 10.2
41 | ATATTTATATATTGCACACAAAAAAAAAAAAAAATC [CACACA_site1629] | 10.4
42 | TTCTTTGTAGTATATTAACACACAACTGTTTATAAT [CACACA_site9305] | 6.67

Row | Sequence | gcPBM binding intensity (ln)
43 | TTTTTATTTTCATATGTGCACTTATATATATATATA | 10.2
44 | TTGAACTCTCTTACGCGTACGTGTTATTATGAAAAT [XGTACX_site6265] | 6.73
45 | AATAAATACTAAATGGTGCAAAATTTTTTAACACTG | 10
46 | AATTAGACATAATATACACACATATATTATATATAT [CACACA_site2691] | 6.91
47 | ACATAAAATAAATATACACACATATGTATATATTAT [CACACA_site3041] | 6.59
48 | TTCTGTATAATATAAAAACAAAAATTAAATTAAAAC [CACACA_negctrl_site81] | 6.43
49 | TTGTTGTGTATTATCGTGCACATAATATAAAAGATT | 10.5
50 | ATATATAATTTTTGTTGTACATTATAAAAATAATTA [XGTACX_site2738] | 6.3
51 | TATATATATATTTTTTGTACATATTATATAATATAC [XGTACX_site5187] | 8.42
52 | TAGAAATATATTTATTGTACATTGTATATATTATAT [XGTACX_site7584] | 6.26
53 | TATTACACATATTATGTGCACATATATAATCAATAT | 10.9
54 | ATTATGTATATAAATTAACACACATATGTGGTTAAT [CACACA_site9028] | 6.37
55 | TAATATTATTATTTTACACACTTTTTTCCTTTTATC [CACACA_site2457] | 6.61
56 | AAGAAAAATATTCGTGTGCACAGAAGTATATGTGTG [GTGCAC_site9814] | 11
57 | GTTTATTTATTTTATGTGCACATATAACAAAAAAAA | 10.7
58 | GTAATTTTTTTCTATACACACATATATATAATATAT [CACACA_site2655] | 7.08
59 | TTTTTGTTATTATGTGTGCACATATATATATATATA | 10.4
60 | TGAATAAATATATATACACACCCATATATATATATA [CACACA_site8833] | 9.21
61 | TTTATATATATTTATACACACAAACATAATACTACT [CACACA_site5161] | 6.86
